# Calls of active or inactive are those of the source.
# Tests used:
# [1] = small molecules captured by biotinylated probe aFSTL3 – biochemical, small-molecule microarray, fluorescence 635/667, stem cell growth factor project, primary screen (AID 1064); conditions: higher = more signal;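 further: measures binding of the biotinylated anti-FSTL3 antibody to printed compounds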
# [2] = binders from COS7 lysate, DM2A8 probe, primary screen, torsin A project, cell lysate, small-molecule microarray, fluorescence 635/667 (AID 1065); conditions: higher = more signal, COS7 lysate expressing mutant human TOR1A
# [3] = small molecules captured by biotinylated probe aFGF2 – biochemical, small-molecule microarray, fluorescence 635/667, stem cell growth factor project, primary screen (AID 1067); conditions: higher = more signal;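 further: measures binding of biotinylated aFGF2 protein to printed compounds on slides; z-score merges feature fluorescence and signal-to-noise across triplicate slides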
# [4] = small molecules captured by biotinylated probe aFGF10 – biochemical, small-molecule microarray, fluorescence 635/667, stem cell growth factor project, primary screen (AID 1071); conditions: higher = more signal;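 further: score merges 667 nm spot intensity and signal to noise from triplicate slides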
# [5] = biological target: Neurogenic locus notch homolog protein 2 (Homo sapiens) (UniProt Q04721); assay: small molecules binding Notch2 protein – biochemical, small-molecule microarray, 635 nm fluorescence, stem cell growth factors, primary screen (AID 1073); conditions: higher = more signal
# [6] = biological target: Pro-neuregulin-1, membrane-bound isoform (Homo sapiens) (UniProt Q02297); assay: small molecules binding neuregulin-1 protein – biochemical, small-molecule microarray, fluorescence 635/667, psychiatric disease protein project, primary screen (AID 1075); conditions: NRG1 binding, 635 nm fluorescence, higher = more signal;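 further: score combines 667 nm spot fluorescence with signal to noise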
# Pro-neuregulin-1, membrane-bound isoform (Homo sapiens), sequence (Q02297 whole entry, looked up, the tested form may be a part, canonical isoform): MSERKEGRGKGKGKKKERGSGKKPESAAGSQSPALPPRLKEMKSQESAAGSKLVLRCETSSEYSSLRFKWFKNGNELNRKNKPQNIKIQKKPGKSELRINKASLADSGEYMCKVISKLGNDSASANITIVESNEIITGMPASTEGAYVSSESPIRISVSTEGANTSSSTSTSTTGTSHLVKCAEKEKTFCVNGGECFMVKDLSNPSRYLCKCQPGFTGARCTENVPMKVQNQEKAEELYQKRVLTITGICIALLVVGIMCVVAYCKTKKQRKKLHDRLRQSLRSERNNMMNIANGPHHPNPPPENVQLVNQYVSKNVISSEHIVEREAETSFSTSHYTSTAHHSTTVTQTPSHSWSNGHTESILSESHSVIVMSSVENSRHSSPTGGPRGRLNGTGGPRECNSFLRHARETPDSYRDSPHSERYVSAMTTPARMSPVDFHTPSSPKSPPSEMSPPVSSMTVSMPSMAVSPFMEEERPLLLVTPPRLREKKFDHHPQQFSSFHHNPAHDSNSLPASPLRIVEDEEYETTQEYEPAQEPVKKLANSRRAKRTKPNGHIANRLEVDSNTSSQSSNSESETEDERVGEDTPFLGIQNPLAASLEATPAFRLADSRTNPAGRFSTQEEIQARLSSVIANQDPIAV
# [7] = test system: Neuregulin-1 EGF-like domain; assay: small molecules binding NRG1 EGF domain – biochemical, small-molecule microarray, 635 nm fluorescence, primary screen (AID 1081); conditions: higher = more signal;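 further: binding of the protein to compounds printed on small-molecule microarray slides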
# [8] = FRG1 expression reporter modulators in myotubes – cell-based, C2C12 myotubes, firefly/Renilla luciferase, luminescence, FRG1 inhibition for FSHD, primary screen (AID 1084); conditions: FRG1 promoter luciferase, higher = more signal, called active from +8 up or from −8 down
# [9] = small molecules captured by biotinylated probe aFST – biochemical, small-molecule microarray, fluorescence 635/667, stem cell growth factor project, primary screen (AID 1086); conditions: higher = more signal;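 further: score merges 667 nm fluorescence with signal-to-noise of each printed compound spot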
# [10] = binders of probe aHhip on microarray, primary screen, stem cell growth factor project, biochemical, small-molecule microarray, fluorescence 635/667 (AID 1087); conditions: higher = more signal;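 further: score merges spot fluorescence at 667nm with spot signal to noise ratio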
# [11] = test system: PRMT1 (protein arginine N-methyltransferase 1); assay: small molecules binding arginine methyltransferase PRMT1 – biochemical, small-molecule microarray, 635 nm fluorescence, primary screen (AID 1088); conditions: higher = more signal;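 further: binding of Prmt1 protein to compounds spotted on small-molecule microarray slides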
# [12] = growth effects on S. cerevisiae YJM789 – YJM789 clinical isolate, OD600, 24 h, basal, primary screen (AID 1089); conditions: higher = more signal, called active from +8 up or from −8 down;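 further: growth of clinical yeast isolate S. cerevisiae YJM 789 seeded 1000 cells per well; test concentration not given here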
# [13] = S. pombe growth modifiers, basal conditions – strain 972, OD600, 24 h, no modulator, primary screen (AID 1090);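 further: basal condition with compound alone and no growth modifier present; test concentration not given here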; conditions: S. pombe 972 growth, higher = more signal, called active from +8 up or from −8 down
# [14] = budding yeast growth modifiers under rapamycin – strain BY4716, OD600, 96 h, primary screen (AID 1091); further: test concentration not given here; conditions: S. cerevisiae BY4716 + rapamycin, higher = more signal, called active from +8 up or from −8 down
# [15] = biological target: Torsin-1A-interacting protein 2 (Homo sapiens) (UniProt Q8NFQ8); assay: small molecules binding lysate-expressed LULL1 – cell lysate, human LULL1 lysate, 635/667 nm fluorescence, primary screen (AID 1092); conditions: small-molecule microarray, hLULL1 lysate binding, 635 nm fluorescence; higher = more signal;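 further: probe is lysate of COS7 cells overexpressing human LULL1; score merges per-feature 667 nm fluorescence with signal-to-noise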
# Torsin-1A-interacting protein 2 (Homo sapiens), sequence (Q8NFQ8 whole entry, looked up): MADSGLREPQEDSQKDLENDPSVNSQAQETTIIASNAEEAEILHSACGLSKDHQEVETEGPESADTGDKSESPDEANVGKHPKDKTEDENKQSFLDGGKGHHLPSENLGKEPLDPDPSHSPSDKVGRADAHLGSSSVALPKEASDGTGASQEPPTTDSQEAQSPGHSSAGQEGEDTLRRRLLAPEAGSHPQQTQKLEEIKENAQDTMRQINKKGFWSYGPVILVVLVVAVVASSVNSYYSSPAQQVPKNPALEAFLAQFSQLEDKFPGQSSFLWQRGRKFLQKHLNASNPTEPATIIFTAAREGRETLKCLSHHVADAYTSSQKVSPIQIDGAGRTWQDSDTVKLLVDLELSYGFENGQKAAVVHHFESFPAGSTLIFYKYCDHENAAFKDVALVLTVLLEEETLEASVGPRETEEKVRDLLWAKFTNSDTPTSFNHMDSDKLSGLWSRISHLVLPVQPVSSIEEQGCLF
# [16] = optical density change of DRC41 E. coli – strain DRC41, OD650, 24 h, E. coli filamentation project, primary screen (AID 1093);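 further: MC1000 strain lacking acrAB efflux and sulA so SOS filamentation is blocked; test concentration not given here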; conditions: E. coli DRC41 growth, higher = more signal, called active from +8 up or from −8 down
# [17] = probe aLefty2 binding to arrayed compounds – biochemical, biotinylated probe, 635/667 nm fluorescence, primary screen (AID 1094); conditions: small-molecule microarray, higher = more signal;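 further: score merges spot fluorescence near 667 nm with spot signal-to-noise ratio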
# [18] = test system: Noggin (protein binding on small-molecule microarray); assay: small molecules binding Noggin protein – biochemical, 635/667 nm fluorescence, primary screen (AID 1095); conditions: 635 nm fluorescence, higher = more signal;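 further: score merges 667 nm feature fluorescence with signal to noise over triplicate slides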
# [19] = biological target: Neurogenic locus notch homolog protein 3 (Homo sapiens) (UniProt Q9UM47); assay: small molecules binding NOTCH3 protein – biochemical, 635/667 nm fluorescence, primary screen (AID 1096); conditions: small-molecule microarray, 635 nm fluorescence, higher = more signal
# Neurogenic locus notch homolog protein 3 (Homo sapiens), sequence (Q9UM47 whole entry, looked up): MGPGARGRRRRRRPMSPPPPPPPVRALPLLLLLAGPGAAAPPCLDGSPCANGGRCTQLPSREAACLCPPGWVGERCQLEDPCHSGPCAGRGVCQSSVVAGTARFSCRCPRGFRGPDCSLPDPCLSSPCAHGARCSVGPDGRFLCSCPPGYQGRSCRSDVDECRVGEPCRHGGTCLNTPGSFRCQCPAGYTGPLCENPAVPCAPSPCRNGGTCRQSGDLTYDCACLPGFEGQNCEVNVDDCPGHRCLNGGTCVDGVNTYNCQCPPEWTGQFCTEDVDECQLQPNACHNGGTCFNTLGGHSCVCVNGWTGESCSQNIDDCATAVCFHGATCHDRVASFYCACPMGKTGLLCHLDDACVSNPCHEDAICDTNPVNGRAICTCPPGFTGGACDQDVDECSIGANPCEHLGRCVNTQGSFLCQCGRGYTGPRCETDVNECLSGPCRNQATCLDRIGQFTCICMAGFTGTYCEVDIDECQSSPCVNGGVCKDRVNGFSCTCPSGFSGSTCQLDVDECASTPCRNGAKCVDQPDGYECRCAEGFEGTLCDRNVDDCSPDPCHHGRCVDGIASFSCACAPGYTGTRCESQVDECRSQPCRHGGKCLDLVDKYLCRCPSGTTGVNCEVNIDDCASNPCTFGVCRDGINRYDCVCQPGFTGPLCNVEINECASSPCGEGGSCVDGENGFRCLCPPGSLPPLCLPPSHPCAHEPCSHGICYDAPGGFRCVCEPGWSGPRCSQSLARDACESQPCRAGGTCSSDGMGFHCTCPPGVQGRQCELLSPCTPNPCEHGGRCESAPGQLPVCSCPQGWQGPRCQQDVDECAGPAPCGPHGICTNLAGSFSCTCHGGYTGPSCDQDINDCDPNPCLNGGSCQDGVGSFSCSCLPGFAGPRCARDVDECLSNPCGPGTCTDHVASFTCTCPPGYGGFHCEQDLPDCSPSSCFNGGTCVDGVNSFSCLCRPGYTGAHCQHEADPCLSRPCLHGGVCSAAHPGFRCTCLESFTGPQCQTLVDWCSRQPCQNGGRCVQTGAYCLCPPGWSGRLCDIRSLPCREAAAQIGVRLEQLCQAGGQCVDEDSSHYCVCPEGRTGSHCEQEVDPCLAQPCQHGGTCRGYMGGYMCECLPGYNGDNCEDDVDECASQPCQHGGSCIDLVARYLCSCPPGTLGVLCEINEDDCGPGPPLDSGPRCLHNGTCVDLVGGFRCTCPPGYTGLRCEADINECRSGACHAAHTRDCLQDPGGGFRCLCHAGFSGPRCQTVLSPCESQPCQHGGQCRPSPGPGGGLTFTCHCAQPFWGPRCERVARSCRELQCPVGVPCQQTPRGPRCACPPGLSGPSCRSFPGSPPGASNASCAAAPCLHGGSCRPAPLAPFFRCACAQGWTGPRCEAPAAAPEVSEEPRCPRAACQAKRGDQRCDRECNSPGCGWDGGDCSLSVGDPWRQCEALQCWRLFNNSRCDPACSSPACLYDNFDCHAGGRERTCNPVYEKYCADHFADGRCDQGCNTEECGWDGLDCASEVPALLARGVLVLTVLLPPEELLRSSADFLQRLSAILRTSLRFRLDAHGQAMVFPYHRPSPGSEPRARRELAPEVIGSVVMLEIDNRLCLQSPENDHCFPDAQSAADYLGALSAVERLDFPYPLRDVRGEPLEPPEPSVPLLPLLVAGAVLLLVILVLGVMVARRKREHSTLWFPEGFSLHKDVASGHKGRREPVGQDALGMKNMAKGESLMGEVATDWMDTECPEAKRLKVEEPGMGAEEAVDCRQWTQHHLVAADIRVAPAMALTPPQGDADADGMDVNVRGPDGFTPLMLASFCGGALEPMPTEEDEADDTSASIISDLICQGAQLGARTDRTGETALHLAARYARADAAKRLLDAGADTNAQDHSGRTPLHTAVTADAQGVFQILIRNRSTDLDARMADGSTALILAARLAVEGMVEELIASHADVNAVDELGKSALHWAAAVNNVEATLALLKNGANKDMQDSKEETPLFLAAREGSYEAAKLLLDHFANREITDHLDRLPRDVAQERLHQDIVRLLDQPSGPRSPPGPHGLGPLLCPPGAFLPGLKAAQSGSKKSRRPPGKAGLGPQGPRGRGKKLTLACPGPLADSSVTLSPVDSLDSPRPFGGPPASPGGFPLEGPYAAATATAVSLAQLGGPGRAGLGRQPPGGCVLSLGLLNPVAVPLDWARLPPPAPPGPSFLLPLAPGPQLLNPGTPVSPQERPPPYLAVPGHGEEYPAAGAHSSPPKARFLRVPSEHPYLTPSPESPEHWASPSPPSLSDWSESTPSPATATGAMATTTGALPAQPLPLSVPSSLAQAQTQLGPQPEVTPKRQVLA
# [20] = probe aEGFR binding to arrayed compounds – biochemical, biotinylated probe, 635/667 nm fluorescence, primary screen (AID 1097); conditions: small-molecule microarray, higher = more signal;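 further: probe is a biotinylated anti-EGFR antibody binding compounds printed on slides; score combines fluorescence near 667 nm and signal to noise of each spot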
SMILES,composite z-score [1],composite z-score [2],composite z-score [3],composite z-score [4],composite z-score [5],composite z-score [6],composite z-score [7],z-score [8],composite z-score [9],composite z-score [10],composite z-score [11],z-score [12],z-score [13],z-score [14],composite z-score [15],z-score [16],composite z-score [17],composite z-score [18],composite z-score [19],composite z-score [20]
C=C(CCCC)C(=O)CC[C@H](OC(=O)c1cccnc1)c1ccccc1OCCO,0.453,0.657,-0.0573,0.726,-0.261,-0.113,0.22,1.28 (inactive),0.0241,0.0505,0.449,-2.23 (inactive),-2.01 (inactive),-1.34 (inactive),-0.0709,0.576 (inactive),-0.19,0.282,0.214,-0.0656
O=C1OCCC/C=C\[C@H]2OC34C=CCN(Cc5ccccc5)C(=O)[C@H]3N(CCCCCCO)C(=O)[C@@H]4C12 (stereo not given in full),1.26,1.37,-0.0956,-0.437,-0.793,1.31,1.31,0.247 (inactive),-0.467,-0.0003,-0.197,0.464 (inactive),-0.431 (inactive),0.0977 (inactive),2.24,0.991 (inactive),0.0359,-2.14,-0.927,-0.237
C=CCOC(=O)[C@@H]1[C@H]2C(=O)O[C@H](c3ccccc3)[C@H](c3ccccc3)N2[C@H](c2ccc(OCCOC(=O)[C@@H]3C[C@@H]4C(=O)N[C@@H](CCCCN(C)C)C(=O)N4[C@@H]3c3ccc(O)cc3)cc2)[C@@]12C(=O)Nc1ccc(I)cc12,-0.317,0.25,-0.0216,0.347,1.2,1.11,1.2,0.0976 (inactive),0.171,-0.108,1.51,0.767 (inactive),-0.858 (inactive),1.51 (inactive),2.95,-0.907 (inactive),-0.119,1.24,1.11,0.0727
O=C1C2C=CC(C(O)C(c3ccccc3)c3ccccc3)N(n3cnnc3)C2C(=O)N1Cc1ccccc1 (stereo not given),-0.148,0.488,0.129,0.784,0.492,0.429,1.19,0.266 (inactive),0.578,0.446,1.44,-0.743 (inactive),-0.615 (inactive),-0.771 (inactive),3.25,-1.21 (inactive),-0.109,0.531,1.1,-0.167
CC(CO)N1C(=O)[C@@H]2C3C(=O)OCCC/C=C\[C@H]3OC23C=CCN(c2ccc4ccccc4c2)C(=O)[C@@H]13 (stereo not given in full),0.122,-0.933,-0.118,-0.594,-0.874,0.168,1.26,-0.775 (inactive),-0.576,-0.0994,0.0691,-0.531 (inactive),-0.743 (inactive),-0.0295 (inactive),-0.504,0.0095 (inactive),-0.0516,-0.871,-0.341,-0.18
C=C(COC)/C(=C/C[C@@H](OC(C)=O)c1ccc(OCCO)cc1)c1cc(C(=O)OC)ccc1OC,-0.524,0.118,-0.0316,0.872,0.62,0.67,0.705,0.296 (inactive),0.627,0.107,1.54,0.0937 (inactive),-0.51 (inactive),-0.645 (inactive),2.16,-0.018 (inactive),-0.027,1.35,1.12,-0.0728
CCCN1C(=O)[C@]2(CCS(=O)(=O)c3ccccc3)N=C(c3ccc(OCCCO)cc3)O[C@@H]2c2ccccc21,0.375,-0.212,-0.0027,0.572,0.58,1.28,1.27,-0.775 (inactive),0.458,-0.0645,1.54,-0.559 (inactive),-0.0812 (inactive),2.82 (inactive),2.84,1.97 (inactive),0.106,0.866,1.09,-0.0509
NCCCCCNC(=O)[C@@H]1C[C@@H]2C(=O)NCC(=O)N2[C@@H]1c1ccc(O)cc1,-0.293,0.304,-0.129,0.975,-0.195,0.817,1.25,0.117 (inactive),-0.107,-0.0994,1.53,-0.491 (inactive),-0.723 (inactive),0.124 (inactive),2.51,-0.031 (inactive),-0.145,1.37,0.892,-0.192
COCCCNC(=O)[C@@]1(Cc2ccccc2N=[N+]=[N-])N=C(c2ccc(OCCCO)cc2)O[C@H]1c1ccccc1N=[N+]=[N-],0.622,0.81,-0.252,0.436,1.37,1.52,0.831,-0.702 (inactive),1.36,-0.26,1.56,0.253 (inactive),-0.143 (inactive),2.01 (inactive),3.27,-0.27 (inactive),0.23,0.0556,1.1,0.0507
C=C(COC)/C(=C/C[C@@H](OC(C)=O)c1ccc(CO)o1)c1cnc2ccccc2c1,-0.258,0.434,0.0472,1.11,1.65,1.02,1.04,0.527 (inactive),0.408,0.364,1.54,1.17 (inactive),-0.721 (inactive),0.951 (inactive),0.612,1.27 (inactive),0.0624,1.72,1.04,0.0821
